# The entries come from a sample that favours the strongest signals as a whole.
# B1: SBD-G4S3-Fc (protein)
# chain: MASIPSSASVQLDSYNYDGSTFSGKIYVKNIAYSKKVTVVYADGSDNWNNNGNIIAASFSGPISGSNYEYWTFSASVKGIKEFYIKYEVSGKTYYDNNNSANYQVSTGGGGSGGGGSGGGGSEFVPRDCGCKPCICTVPEVSSVFIFPPKPKDVLTITLTPKVTCVVVDISKDDPEVQFSWFVDDVEVHTAQTQPREEQFNSTFRSVSELPIMHQDWLNGKEFKCRVNSAAFPAPIEKTISKTKGRPKAPQVYTIPPPKEQMAKDKVSLTCMITDFFPEDITVEWQWNGQPAENYKNTQPIMDTDGSYFVYSKLNVQKSNWEAGNTFTCSVLHEGLHNHHTEKSLSHSPGAA
# How the values were obtained:
# Experiment in all cases: glycan array binding signal (z-score within array); higher = stronger binding
# Details in all cases: glycan notation: IUPAC condensed, linker removed
# [1] = target: Gal(b1-4)GlcNAc(b1-3)[Gal(b1-4)GlcNAc(b1-6)]Gal(b1-4)GlcNAc
# How it was run: (§1)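 Glycan array data were curated from 3228 arrays in the Consortium for Functional Glycomics database and kept only where the protein sequence was available. Glycan names were converted to IUPAC-condensed notation, and columns mapping to the same glycan were averaged. The binding signal is a within-array Z-score, averaged across arrays of the same protein sequence at different concentrations or buffers and across linkers. Negative Z-scores can be read as non-binding.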
# Gal(b1-6)Gal = target: Gal(b1-6)Gal
# How it was run: as §1
# Gal6P(b1-4)GlcNAc = target: Gal6P(b1-4)GlcNAc
# How it was run: as §1
# Gal6S(b1-4)Glc = target: Gal6S(b1-4)Glc
# How it was run: as §1
# Gal6S(b1-4)Glc6S = target: Gal6S(b1-4)Glc6S
# How it was run: as §1
# [2] = target: GalNAc(b1-3)Gal(a1-6)Gal(b1-4)Glc
# How it was run: as §1
# [3] = target: GalNAc(b1-4)GlcNAc(b1-2)Man(a1-3)[GalNAc(b1-4)GlcNAc(b1-2)Man(a1-6)]Man(b1-4)GlcNAc(b1-4)GlcNAc
# How it was run: as §1
# GalNAc(b1-4)GlcNAc6S = target: GalNAc(b1-4)GlcNAc6S
# How it was run: as §1
# [4] = target: Glc(a1-4)Glc(a1-4)Glc(a1-4)Glc
# How it was run: as §1
# Glc(b1-6)Glc = target: Glc(b1-6)Glc
# How it was run: as §1
# [5] = target: GlcNAc(a1-4)Gal(b1-4)GlcNAc(b1-3)Gal(b1-4)GlcNAc
# How it was run: as §1
# [6] = target: GlcNAc(b1-2)[GlcNAc(b1-6)]Man(a1-6)[GlcNAc(b1-2)Man(a1-3)]Man(b1-4)GlcNAc(b1-4)GlcNAc
# How it was run: as §1
# [7] = target: GlcNAc(b1-3)Gal(b1-4)GlcNAc(b1-3)Gal(b1-4)GlcNAc(b1-2)Man(a1-3)[GlcNAc(b1-3)Gal(b1-4)GlcNAc(b1-3)Gal(b1-4)GlcNAc(b1-2)Man(a1-6)]Man(b1-4)GlcNAc(b1-4)GlcNAc
# How it was run: as §1
# [8] = target: GlcNAc(b1-3)Gal(b1-4)GlcNAc(b1-3)Gal(b1-4)GlcNAc(b1-2)Man(a1-3)[GlcNAc(b1-3)Gal(b1-4)GlcNAc(b1-3)Gal(b1-4)GlcNAc(b1-2)Man(a1-6)]Man(b1-4)GlcNAc(b1-4)[Fuc(a1-6)]GlcNAc
# How it was run: as §1
# [9] = target: GlcNAc(b1-3)Gal(b1-4)GlcNAc(b1-3)Gal(b1-4)GlcNAc(b1-3)Gal(b1-4)GlcNAc(b1-2)Man(a1-3)[GlcNAc(b1-3)Gal(b1-4)GlcNAc(b1-3)Gal(b1-4)GlcNAc(b1-3)Gal(b1-4)GlcNAc(b1-2)Man(a1-6)]Man(b1-4)GlcNAc(b1-4)[Fuc(a1-6)]GlcNAc
# How it was run: as §1
# [10] = target: GlcNAc(b1-4)Gal(b1-4)GlcNAc
# How it was run: as §1
# [11] = target: GlcNAc(b1-4)GlcNAc(b1-4)GlcNAc(b1-4)GlcNAc(b1-4)GlcNAc(b1-4)GlcNAc
# How it was run: as §1
# [12] = target: GlcNAc(b1-4)[GlcNAc(b1-6)]GalNAc
# How it was run: as §1
# Man(a1-2)Man(a1-3)Man = target: Man(a1-2)Man(a1-3)Man
# How it was run: as §1
# [13] = target: Man(a1-2)Man(a1-3)[Man(a1-2)Man(a1-6)]Man(a1-6)[Man(a1-2)Man(a1-2)Man(a1-3)]Man(b1-4)GlcNAc(b1-4)GlcNAc
# How it was run: as §1
# Man(a1-6)Man = target: Man(a1-6)Man
# How it was run: as §1
# Man(b1-4)GlcNAc = target: Man(b1-4)GlcNAc
# How it was run: as §1
# [14] = target: Neu5Ac(a2-3)Gal(b1-3)[GlcNAc(b1-6)]GalNAc
# How it was run: as §1
# [15] = target: Neu5Ac(a2-3)Gal(b1-4)[Fuc(a1-3)]GlcNAc(b1-6)[Neu5Ac(a2-3)Gal(b1-3)]GalNAc
# How it was run: as §1
# Neu5Ac(a2-6)Gal = target: Neu5Ac(a2-6)Gal
# How it was run: as §1
# [16] = target: Neu5Ac(a2-6)Gal(b1-3)GlcNAc(b1-3)[Gal(b1-4)GlcNAc(b1-6)]Gal(b1-4)Glc
# How it was run: as §1
# [17] = target: Neu5Ac(a2-6)Gal(b1-4)GlcNAc(b1-3)Gal(b1-4)GlcNAc(b1-3)Gal(b1-4)GlcNAc
# How it was run: as §1
# [18] = target: Neu5Ac(a2-6)Gal(b1-4)GlcNAc(b1-3)Gal(b1-4)GlcNAc(b1-3)Gal(b1-4)GlcNAc(b1-2)Man(a1-3)[Neu5Ac(a2-6)Gal(b1-4)GlcNAc(b1-3)Gal(b1-4)GlcNAc(b1-3)Gal(b1-4)GlcNAc(b1-2)Man(a1-6)]GalNAc
# How it was run: as §1
# [19] = target: Neu5Ac(a2-8)Neu5Ac(a2-8)Neu5Ac(a2-8)Neu5Ac(a2-3)[GalNAc(b1-4)]Gal(b1-4)Glc
# How it was run: as §1
# [20] = target: Neu5Ac(a2-8)Neu5Gc(a2-3)Gal(b1-4)GlcNAc
# How it was run: as §1
# Neu5Ac(b2-6)GalNAc = target: Neu5Ac(b2-6)GalNAc
# How it was run: as §1
# [21] = target: Neu5Ac9Ac(a2-3)Gal(b1-3)GlcNAc
# How it was run: as §1
# [22] = target: Neu5Ac9Ac(a2-6)Gal(b1-4)GlcNAc
# How it was run: as §1
# [23] = target: Neu5Gc(a2-3)Gal(b1-3)GlcNAc
# How it was run: as §1
binder,measurement,setting,value
B1,glycan array binding signal (z-score),[1],-0.023
same,glycan array binding signal (z-score),Gal(b1-6)Gal,-0.372
same,glycan array binding signal (z-score),Gal6P(b1-4)GlcNAc,-0.45
same,glycan array binding signal (z-score),Gal6S(b1-4)Glc,0.105
same,glycan array binding signal (z-score),Gal6S(b1-4)Glc6S,0.402
same,glycan array binding signal (z-score),[2],-0.468
same,glycan array binding signal (z-score),[3],-0.087
same,glycan array binding signal (z-score),GalNAc(b1-4)GlcNAc6S,-0.208
same,glycan array binding signal (z-score),[4],12.1
same,glycan array binding signal (z-score),Glc(b1-6)Glc,0.309
same,glycan array binding signal (z-score),[5],-0.415
same,glycan array binding signal (z-score),[6],-0.075
same,glycan array binding signal (z-score),[7],3.18
same,glycan array binding signal (z-score),[8],1.28
same,glycan array binding signal (z-score),[9],1.91
same,glycan array binding signal (z-score),[10],-0.117
same,glycan array binding signal (z-score),[11],-0.372
same,glycan array binding signal (z-score),[12],0.069
same,glycan array binding signal (z-score),Man(a1-2)Man(a1-3)Man,-0.16
same,glycan array binding signal (z-score),[13],-0.404
same,glycan array binding signal (z-score),Man(a1-6)Man,-0.195
same,glycan array binding signal (z-score),Man(b1-4)GlcNAc,-0.231
same,glycan array binding signal (z-score),[14],-0.317
same,glycan array binding signal (z-score),[15],-0.117
same,glycan array binding signal (z-score),Neu5Ac(a2-6)Gal,-0.041
same,glycan array binding signal (z-score),[16],-0.05
same,glycan array binding signal (z-score),[17],0.075
same,glycan array binding signal (z-score),[18],1.23
same,glycan array binding signal (z-score),[19],-0.006
same,glycan array binding signal (z-score),[20],7.21
same,glycan array binding signal (z-score),Neu5Ac(b2-6)GalNAc,-0.513
same,glycan array binding signal (z-score),[21],0.058
same,glycan array binding signal (z-score),[22],0.039
same,glycan array binding signal (z-score),[23],-0.167
